LANA-H2A inh = blocks KSHV LANA binding to histone H2A/H2B; Q9QR71; cell-free LANA-H2A/H2B peptide, fluorescence polarization; inhibition, % (concentration not given with the values); 320,000 tested, 0.6% active; AID 2629; in the data active = inhibition mostly above about 10%, no sharp cut-off; inactive = mostly below about 6.7%
APOBEC3A inh = human APOBEC3A DNA deaminase inhibition | recombinant A3A, FAM/TAMRA ssDNA deamination fluorescence | inhibition, % at 20 µM | 330,000 tested, 0.41% active;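 active = at least 40% inhibition at 20 µM here, with at most 30% in a related deaminase screen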
Target sequence (P31941 whole entry, looked up): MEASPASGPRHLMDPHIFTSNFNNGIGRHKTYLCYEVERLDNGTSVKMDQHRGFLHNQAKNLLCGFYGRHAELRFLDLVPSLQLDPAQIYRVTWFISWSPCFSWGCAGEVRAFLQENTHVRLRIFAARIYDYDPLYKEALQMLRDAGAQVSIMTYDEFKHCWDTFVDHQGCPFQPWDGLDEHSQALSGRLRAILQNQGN
HDAC3 inh = human HDAC3 inhibition. inhibition, % at 8.3 µM. recombinant HDAC3, fluorogenic peptide/trypsin coupled, fluorescence. 320,000 tested, 0.15% active. AID 2718. O15379; in the data active = inhibition above about 26%, passing the limit was not always enough
Target sequence (O15379 whole entry, looked up): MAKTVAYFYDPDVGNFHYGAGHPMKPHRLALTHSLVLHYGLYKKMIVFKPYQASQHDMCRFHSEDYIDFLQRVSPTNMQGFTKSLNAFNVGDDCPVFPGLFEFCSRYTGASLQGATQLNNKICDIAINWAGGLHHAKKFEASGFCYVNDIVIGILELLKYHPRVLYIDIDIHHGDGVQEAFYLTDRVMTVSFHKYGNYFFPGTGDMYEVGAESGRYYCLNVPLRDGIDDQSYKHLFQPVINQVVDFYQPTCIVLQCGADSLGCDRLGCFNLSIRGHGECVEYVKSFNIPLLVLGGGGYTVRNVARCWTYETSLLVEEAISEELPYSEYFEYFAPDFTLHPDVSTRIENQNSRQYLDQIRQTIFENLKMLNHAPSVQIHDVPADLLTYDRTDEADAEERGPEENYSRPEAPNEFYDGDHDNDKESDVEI
APOBEC3G inh = APOBEC3G (human) deaminase inhibition; inhibition, % at 20 µM; Q9HC16; recombinant A3G, ssDNA deamination FAM/TAMRA fluorescence; 330,000 tested, 0.28% active;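 active = inhibition of at least 40% at 20 µM, with no more than 30% in the related APOBEC3A deaminase screen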
A3A conf = APOBEC3A (human) deaminase inhibition, confirmed. recombinant A3A, ssDNA deaminase UDG fluorescence assay. inhibition, % at 20 µM. shares compounds with APOBEC3A inh. 1,400 tested, 63% active;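 active = inhibition reaching a set limit, 80% of the first screen's cutoff, at 20 µM in any replicate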
UDG A3A counter = inhibits UDG, flagging false APOBEC3A inhibitors. shares compounds with APOBEC3A inh. UDG counterscreen, FAM/TAMRA uracil oligo fluorescence. inhibition, % at 20 µM. 1,000 tested, under 10 active. AID 504714; call rule not given here
Large screens that a line does not name were inactive (follow-up assays come after a bar, where shown). Hits are enriched below; roughly 1.4% of the tested compounds scored in any of these assays.

C=CCn1cccc(C(=O)Nc2ccc(OC)c(Cl)c2)c1=O	APOBEC3A inh 48 | A3A conf inactive | UDG A3A counter inactive
c1ccc2c(c1)ncn2Cc1nnc2sc(-c3ccncc3)nn12	none
Cc1ccc(NC(=O)c2ccc([N+](=O)[O-])o2)cc1S(=O)(=O)N1CCOCC1	none
Cc1sc2ncn(CC(=O)NCCCN3CC(C)CC(C)C3)c(=O)c2c1S(=O)(=O)N1CC(C)CC(C)C1 (stereo not given)	none
CCC(Cc1c(I)cc(I)c(N)c1I)C(=O)O (stereo not given)	none
CCOc1ccc(Oc2ccc(C(F)(F)F)cc2NC(=O)C2=COCCO2)cc1	none
CCCc1n(CC(O)COCC2CC=CCC2)c2ccccc2[n+]1C (stereo not given)	none
O=C(/C=C/c1cn(-c2ccccc2)nc1-c1cccc(Cl)c1)N1CCN(c2ccccn2)CC1	none
CC12CCC(=O)N1C(C(=O)N1CCN(c3ccc([N+](=O)[O-])cc3)CC1)CS2 (stereo not given)	none
CC1CCCC(NC(=O)COC(=O)COc2ccc(Br)cc2)C1C (stereo not given)	none
CCc1ccc(/C(C)=N/NC(=O)c2ccc(-n3cnnn3)cc2)cc1	none
CCN1C(=NCCOC)N[C@@H](c2cccc(F)c2)C(C(=O)OC)=C1C	APOBEC3A inh 59 | A3A conf 71 | UDG A3A counter inactive
O=C(N/N=C/c1ccc(-c2ccccc2C(=O)O)o1)c1cccs1	APOBEC3A inh 46 (no result: HDAC3 inh) | A3A conf 38 | UDG A3A counter inactive
CCN(CC)CC(O)Cn1c2ccccc2c2ccccc21 (stereo not given)	none
COCCSc1nnc(NC(=O)CSc2ccccc2)s1	none
CCC(=O)c1ccc(OCc2ccc(C#N)cc2)cc1	none
CC1(C)Oc2ccc3ccc(=O)oc3c2C(/C=N/O)=C1Cl	APOBEC3A inh 67 | A3A conf 54 | UDG A3A counter inactive
Cc1nc(C)c(C(=O)OCC(=O)N(C)c2ccccc2)s1	none (no result: LANA-H2A inh, HDAC3 inh)
NC(=O)SCC(=O)Nc1ccc(Cl)cc1	HDAC3 inh inconclusive
O=C(O)c1cccc(-n2cccc2/C=C2/NC(=O)N(Cc3ccccc3F)C2=O)c1	APOBEC3A inh 62 | A3A conf 62 | UDG A3A counter inactive
COCCN=C1N[C@@H](c2ccc(Br)cc2)C(C(=O)OC)=C(C)N1Cc1ccccc1	APOBEC3A inh 54 | A3A conf 40 | UDG A3A counter inactive
C=CC[C@H](CC(=O)N(CCO)Cc1ccccc1)C(=O)N[C@@H](COC(=O)[C@H](CC=C)CC(=O)OC(C)(C)C)Cc1c[nH]c2ccccc12	none
C[N+](C)(C)C/C=C1/COCO1	APOBEC3A inh 48 | A3A conf 76 | UDG A3A counter inactive
COc1ccc(/C=C/C(=O)N(CCC(N)=O)c2ccccc2)cc1S(=O)(=O)N1CCOCC1	APOBEC3A inh 41 (no result: LANA-H2A inh, HDAC3 inh) | A3A conf 27 | UDG A3A counter inactive
CC(Oc1ccc2ccc(=O)oc2c1)C(=O)N1CCOCC1 (stereo not given)	none
CC12CCC(C[N+](C)(C)C1)C2(C)C (stereo not given)	APOBEC3A inh 65 | A3A conf 69 | UDG A3A counter inactive
COc1ccc(OC)c(NC(=S)N2c3ccccc3CC2C)c1 (stereo not given)	none
Cc1ccc(NC(=O)c2cc([N+](=O)[O-])ccc2N2CCOCC2)cc1S(=O)(=O)N1CCOCC1	APOBEC3A inh 42 | A3A conf inactive
CCCCN(C(=O)c1ccco1)C1CCS(=O)(=O)C1 (stereo not given)	APOBEC3A inh 65, HDAC3 inh inconclusive | A3A conf inactive | UDG A3A counter inactive
Cc1ccc(S(=O)(=O)N2CCN(C(=O)COC(=O)CCOc3ccccc3C)CC2)c(C)c1	APOBEC3A inh 47 (no result: LANA-H2A inh, HDAC3 inh) | A3A conf 62 | UDG A3A counter inactive
COC(=O)[C@]1(Cc2ccccc2)N[C@H](CN(C)C(=O)COc2ccccc2)[C@@H]2C(=O)N(Cc3ccccc3)C(=O)[C@@H]21	none (no result: LANA-H2A inh)
O=C(Nc1cc2c(cc1Br)OCCCO2)c1cccnc1	none
Cc1cc(C)[n+](C)n1CC(O)Cn1c2ccccc2c2ccccc21 (stereo not given)	APOBEC3A inh 45 | A3A conf 76 | UDG A3A counter inactive
Cc1cc(C(=O)N/N=C/c2ccc(Br)o2)n[nH]1	none
COc1ccc(C)c2sc(N(CCCN(C)C)C(=O)c3ccc(S(=O)(=O)N4CCc5ccccc5C4)cc3)nc12	none (no result: APOBEC3A inh, APOBEC3G inh)
COC(=O)c1ccc(CSC2=NC[C@@H]3[C@@H]4C(=O)N(Cc5ccccc5)C(=O)[C@@H]4[C@](C)(C(=O)OC)N23)cc1	none (no result: LANA-H2A inh, HDAC3 inh)
CCOC(=O)c1c(/N=C/c2ccc(O)cc2O)sc2c1CCC2	none
Cc1ccc(S(=O)(=O)Nc2cccc3c2O[C@H](CN(C)Cc2ccccc2)[C@@H](C)CN([C@H](C)CO)C3=O)cc1	none
Cc1nc(C(=O)N2CCc3c([nH]c4ccccc34)C2c2ccccn2)cs1 (stereo not given)	none
O=C(Cn1cnc2c(OCc3ccccc3)ncnc21)NCc1ccccn1	none (no result: LANA-H2A inh, HDAC3 inh)
Cc1ccc(CCCOC(=O)C[N+]2(C)CCOCC2)cc1	APOBEC3A inh 42 | A3A conf 89 | UDG A3A counter inactive
CSc1ccc(S(=O)(=O)N2CCC(C(=O)NCc3ccccn3)CC2)cc1	APOBEC3A inh 59 | A3A conf 53 | UDG A3A counter inactive
COc1ccc(C=NCCC2(O)CC(C)N(C)CC2C)cc1 (stereo not given)	APOBEC3A inh 48 | A3A conf inactive
O=C(c1ccccc1Cc1ccccc1)N1CCN(S(=O)(=O)c2ccccc2[N+](=O)[O-])CC1	APOBEC3A inh 46 | A3A conf inactive | UDG A3A counter inactive
O=C(Nc1sc2c(c1C(=O)O)CCC2)c1ccccc1Cl	none
Cc1cc(=O)oc2cc(OCC(=O)N3CCOCC3)c(Cl)cc12	none
COc1ccccc1NC(=O)c1ccc(Cl)c(S(=O)(=O)NCc2ccco2)c1	none
O=C(Cn1cnc2c(NCc3ccccc3)ncnc21)NCCc1cc2ccccc2[nH]1	none (no result: LANA-H2A inh, HDAC3 inh)
COc1ccc(OCCC(=O)OCC(=O)NCc2ccco2)cc1	none
CCCCN(C)CC(O)Cn1cc(/C=C/C(=O)c2ccc(OCC)cc2)c2ccccc21 (stereo not given)	none
O=C(O)C/C(=C\c1cc(Cl)c2c(c1)OCO2)c1nc2ccccc2s1	APOBEC3A inh 45 | A3A conf 38 | UDG A3A counter inactive
CC[N+]1(CC)CC2CCC(C)(C1)C2(C)C (stereo not given)	APOBEC3A inh 58 | A3A conf 79 | UDG A3A counter inactive
Cn1c(SCC(=O)N2CCOCC2)nnc1-c1cccc(NC(=O)c2ccccc2)c1	APOBEC3A inh 64 | A3A conf 66 | UDG A3A counter inactive
CCOCc1cnc(C)nc1NCC(=O)c1c(C)[nH]c2cc(C)ccc12	APOBEC3A inh 56 | A3A conf 64 | UDG A3A counter inactive
CC(C)(C)OC(=O)N1CC(O)CC1C(=O)OCC(=O)c1ccccc1 (stereo not given)	none
O=C(CN1CCN(C2CCCCC2)CC1)c1c[nH]c2ccccc12	APOBEC3A inh 51 | A3A conf inactive
Cc1cc(C(=O)N/N=C/c2cc(Br)c(Br)o2)n[nH]1	APOBEC3A inh 58 | A3A conf 37 | UDG A3A counter inactive
CCN(CC(=O)Nc1cc(Cl)ccc1C)C(=O)c1cc([N+](=O)[O-])ccc1N1CCOCC1	APOBEC3A inh 80 | A3A conf inactive
O=C(NC(c1cccnc1)C(F)(F)F)c1cc(COc2ccc3c(c2)CCCC3)on1 (stereo not given)	none

Screening data (PubChem)
